In the OligoGym collection:

molecular target: FRMD4B; assay: pooled miR-30 sensor sort-seq; sequence = guide strand; conditions: shRNA
Further: reference of the scale not given here.

Sequence	sensor-assay potency score (higher = more potent)
TTCCATTGGAATAACTTCCGAG	0.389
TATTAGAAAATTACTCTCCAGT	0.00309
TTGCTCTTCACTAACTTCTGAG	-0.0574
TAGACATTGCCATAGCAGCTGG	-0.855
TTACTTGCCATGATGAACTGAC	0.412

molecular target: FRRS1; assay: as above; conditions: shRNA

Sequence	sensor-assay potency score (higher = more potent)
TTTTATACTTCTCAACAACTGT	-0.421
TTATTCTAGCAGCTGTTCCCAT	-0.391
TTCTTCTGAAAGAACACTGCAT	0.427
TGACAAAGTAACTTCAATCTGA	0.192
TAACTTCAATCTGATCTCCTGG	0.0664
TAAGGCACCATGAACCTTCAGA	-0.182
ATAAGCATCATCATCACCCATC	-0.528
AAGAACACTGCATAACACCGTC	-0.249
TAAATTGCCAACACTGCCTTTT	-0.275
TAACAGTAGTCATCCATGCCAC	-0.274
TTCAACTCCAGAACAACCTCAG	0.767
TATGCTAACAGTAGTCATCCAT	0.0935
